Hits are enriched below; roughly 1.1% of the tested compounds scored in any of these assays.
HTR5A inv ctr: HTR5A inverse agonists in luminescence cell assay, primary screen, counter-screen for OPRM1-OPRD1 heterodimer inverse agonist project, full-deck HTS; 5-hydroxytryptamine receptor 5A (Homo sapiens), P47898; AID 504634, 2011; actives 0.083% (n = 340,000); inhibition, % at 9.3 µM; HTR5A cell line, inverse agonism; in the data active = inhibition mostly above about 23%, no sharp cut-off; inactive = mostly below about 18%;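 also: 0% = cells with DMSO and 100% = no-cell wells with DMSO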
OPRM1-OPRD1 ag: agonists of OPRM1-OPRD1 heterodimerization, primary screen, cell-based, luminescence. actives 0.3% (n = 340,000). activation, % at 9.3 µM. Mu-type opioid receptor (Homo sapiens) + Delta-type opioid receptor (Homo sapiens), …. cells. AID 504326, 2011; in the data active = activation above about 18%;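 also: 0% = vehicle-treated cells and 100% = reference agonist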
Target sequence (P35372 whole entry, looked up): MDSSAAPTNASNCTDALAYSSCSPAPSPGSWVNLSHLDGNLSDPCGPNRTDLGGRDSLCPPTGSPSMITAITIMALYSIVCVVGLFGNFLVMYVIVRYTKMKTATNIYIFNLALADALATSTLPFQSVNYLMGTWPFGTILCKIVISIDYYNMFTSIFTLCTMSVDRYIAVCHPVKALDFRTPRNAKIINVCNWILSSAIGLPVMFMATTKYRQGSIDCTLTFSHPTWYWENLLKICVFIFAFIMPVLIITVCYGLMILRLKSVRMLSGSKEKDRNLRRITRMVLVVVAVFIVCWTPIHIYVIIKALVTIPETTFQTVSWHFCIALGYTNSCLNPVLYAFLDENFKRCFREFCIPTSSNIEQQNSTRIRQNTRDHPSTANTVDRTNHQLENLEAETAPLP
Target sequence (P41143 whole entry, looked up): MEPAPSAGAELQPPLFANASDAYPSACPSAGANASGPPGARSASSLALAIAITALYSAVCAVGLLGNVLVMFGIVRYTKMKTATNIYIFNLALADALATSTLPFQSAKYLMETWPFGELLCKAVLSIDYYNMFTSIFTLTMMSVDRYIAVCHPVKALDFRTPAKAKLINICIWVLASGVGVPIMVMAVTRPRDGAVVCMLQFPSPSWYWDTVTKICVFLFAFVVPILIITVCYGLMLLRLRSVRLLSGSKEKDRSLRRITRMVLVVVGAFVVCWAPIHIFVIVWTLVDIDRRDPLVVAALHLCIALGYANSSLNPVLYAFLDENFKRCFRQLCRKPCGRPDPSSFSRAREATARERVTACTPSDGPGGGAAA
HTR5A ag ctr: HTR5A agonists in luminescence cell assay, primary screen, counter-screen for OPRM1-OPRD1 heterodimer agonist project, full-deck HTS. cell-based. activation, % at 9.3 µM. actives 0.61% (n = 340,000). AID 504692, 2011; in the data active = activation mostly above about 9.5%, no sharp cut-off; inactive = mostly below about 7.6%;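 also: 0% = cells with vehicle only and 100% = reference agonist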
MOR-DOR inv ag: inverse agonists of MOR-DOR heterodimerization, primary screen, cell-based, luminescence | AID 504357, 2011 | Mu-type opioid receptor (Homo sapiens) + Delta-type opioid receptor (Homo sapiens), … | actives 0.21% (n = 340,000) | cell-based MOR-DOR heterodimer luminescence, inverse agonism | inhibition, % at 9.3 µM; in the data active = inhibition above about 22%, passing the limit was not always enough;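 also: 0% = cells with DMSO and 100% = wells without cells with DMSO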
The depositor's hits bear a star.

SMILES | HTR5A inv ctr | OPRM1-OPRD1 ag | HTR5A ag ctr | MOR-DOR inv ag
CC(Sc1nc(N)cc(=O)[nH]1)C(=O)NC1CCCCC1 (stereo not given) | 4 | 0 | -3 | 0
COc1ccccc1NC(=O)Cc1csc(NC(=S)Nc2ccccc2)n1 | -1 | -6 | 1 | 26
CCOc1ccc(NC(=O)c2cc(OC)nc3ccccc23)cc1 | -46 | -1 | 12* | 4
CCCOc1ccc(C(=O)NNC(=S)NC(=O)c2cc(-c3ccc(Cl)cc3)nc3ccccc23)cc1 | 75* | -11 | -22 | 61*
CCOC(=O)C1CCN(CC(O)COCc2ccc(Cl)cc2)CC1 (stereo not given) | -44 | -3 | 12* | 15
Cc1onc(-c2ccccc2)c1C(=O)NNC(=S)NC(=O)/C=C/c1ccccc1 | 25 | -4 | -10 | 20
c1ccc(CN2CCN(c3ncnc4c3[nH]c3ccccc34)CC2)cc1 | 15 | 5 | 1 | -30
O=C(Oc1c(CN2CCOCC2)cc(Cl)c2cccnc12)c1cccs1 | 10 | 0 | -4 | -2
CC1(C)Cc2c(c(=S)nc(-c3ccccc3)n2Cc2cccnc2)CO1 | 4 | -2 | -1 | 11
Nc1nnc(CC(=O)NCc2ccccc2)s1 | 1 | 0 | 0 | 0
O=C(Nc1ccccn1)c1ccc2ccccc2n1 | -11 | -3 | 8.9* | 13
Cc1ccc(C(=O)C2=C(O)C(=O)N(Cc3cccnc3)C2c2ccc(OC(C)C)cc2)o1 (stereo not given) | -14 | -6 | 2 | 19
O=C(NCC1(c2ccccc2)CCCC1)C(=O)NCC1(c2ccccc2)CCCC1 | 9 | 1 | 9.9* | -3
Cc1cc(NC(=O)C2CC(=O)N(c3cccc(Cl)c3)C2)no1 (stereo not given) | 6 | -2 | -2 | 12
Cc1ccc2cc(NC(=O)c3cccc(F)c3)ccc2n1 | -31 | 0 | 5 | 1
O=C(/C=C/c1ccc(Cl)cc1)NCc1cccs1 | -49 | 1 | 13* | -6
CC1=NN(c2ccccc2)C(=O)/C1=C/C=C/C=C/N(C)C | 22* | -6 | -8 | 33*
O=C(NNc1ncc(C(F)(F)F)cc1Cl)c1ccc(Cl)c(Cl)c1 | -4 | -3 | 2 | 15
CCCC1=C([O-])C2N=CC=CC2=[N+](c2ccccn2)C1=O (stereo not given) | -16 | -2 | 3 | 10
O=C(CN1CCN(c2ccccc2O)CC1)Nc1ccc([N+](=O)[O-])cc1Br | -31 | 4 | 11* | -21
O=C(Nc1ccccc1C(=O)Nc1nnc(C(F)(F)F)s1)c1ccccc1Cl | -9 | 1 | 1 | -3
Cc1ccc(NS(=O)(=O)c2ccc(NC(=O)c3cccs3)cc2)cc1 | -10 | 7 | 8.3* | -38
CN(C)c1ccc([C@@H]2[C@@H]([N+](=O)[O-])[C@H]3C=Cc4ccccc4N3[C@H]2C(=O)c2ccc(Cl)cc2)cc1 | -9 | -2 | 3 | 11
COc1ccc(NC(=O)CN(C)C(=O)/C=C/c2ccc(S(=O)(=O)N3CCCCCC3)cc2)cc1 | -6 | -1 | 2 | 8
O=C(CSc1nnc(NC2CC2)s1)NN1C(=O)NC2(CCCCC2)C1=O | 4 | 0 | -2 | 0
SMILES | HTR5A inv ctr | OPRM1-OPRD1 ag | HTR5A ag ctr | MOR-DOR inv ag
O=C(CSC1CN(C(c2ccccc2)c2ccccc2)C1)N/N=C/c1ccc(Cl)cc1Cl | 3 | -1 | 12* | 6
Cc1ccc(NC(=O)COC(=O)C2CC2(Cl)Cl)cc1C (stereo not given) | -25 | 3 | 9.0* | -17
COC(=O)C1=C(C)N(C)C(=O)/C1=C\c1ccco1 | 13 | -1 | 5 | 5
Cc1ccc(-c2nnc(N3CCN(c4ccccn4)CC3)c3ccccc23)cc1 | -12 | -1 | 13* | 3
CCn1c(=O)c(=O)[nH]c2cc(C(=O)N3CCN(Cc4ccc5c(c4)OCO5)CC3)ccc21 | 25 | -2 | -1 | 10
O=S(=O)(NN=C1CCCCCC1)c1ccccc1 | -28 | 0 | 13* | 1
Cn1c(=NC(=O)CCl)sc2ccccc21 | -78 | 47* | 57* | -274
CC1CCCCC1NC(=O)C1CCC(CNc2c(N3CCCCC3)c(=O)c2=O)CC1 (stereo not given) | 25 | 0 | -4 | 0
Cc1ccccc1CN(C)CC(=O)NC(C)CCc1ccccc1 (stereo not given) | -3 | 2 | 1 | -11
CCc1ccccc1S(=O)(=O)Cc1ccc(C(=O)NCc2ccc3c(c2)OCO3)o1 | 14 | 0 | -5 | 0
Fc1ccccc1NC(=S)N1CCN(Cc2ccc3c(c2)OCO3)CC1 | -5 | -2 | 12* | 8
CCCC(=O)OCCNc1cc(Sc2nccn2C)c2nonc2c1[N+](=O)[O-] | -18 | -7 | -8 | 40*
CCn1nc(C(=O)OCC(=O)N2CCc3ccccc32)c2ccccc2c1=O | -45 | -2 | 14* | 10
Cc1ccc(-n2cc(CN3CCC(O)(c4ccccn4)CC3)c(-c3ccc(F)cc3)n2)cc1 | 0 | 4 | 0 | -23
O=C(N[C@@H](Cc1ccccc1)C(=O)OCc1ccccc1)c1nc[nH]c1C(=O)N1CCN(c2ccccc2)CC1 | -32 | 3 | 13* | -16
O=C1C(=C(I)I)c2ccccc2-c2ccccc21 | -35 | 41* | 9 | -202
CC(C)(C)OC(=O)C[C@@H]1C/C=C\C[C@@H](CC(=O)N(CCO)Cc2ccccc2)C(=O)NC[C@H](c2ccccc2)OC1=O | 24 | -1 | 12* | 4
CC1CCCC(C)N1NC(=O)Cc1ccccc1 (stereo not given) | -26 | 0 | 9.7* | -4
C=CCn1c(SCC(=O)Nc2ccccc2C)nc2sc(C)c(C)c2c1=O | -20 | 3 | 1 | -16
O=C(Nc1cccc(C(F)(F)F)c1)c1sc(Cl)nc1C(F)(F)F | -35 | 4 | 9.4* | -18
Cc1nnc(NC(=O)c2nc(S(=O)(=O)Cc3ccccc3)ncc2Cl)s1 | -41 | 4 | 10* | -22
Cc1ccc2nc(-c3ccccc3)cc(C(=O)Nc3cccnc3)c2c1 | -27 | 8 | 13* | -30
COCCNC(=O)C1CCC(CNS(=O)(=O)c2ccc3c(c2)CC(C)N3C(=O)C2CC2)CC1 (stereo not given) | 17 | -3 | 12* | 17
CN(CC(=O)NCc1ccco1)CC(=O)Nc1ccc(F)c(F)c1F | -43 | -2 | 11* | 13
COc1ccc(/C=N\NC(=O)c2ccc(Cn3cc(Br)c([N+](=O)[O-])n3)o2)c(OC)c1C | -25 | -1 | 11* | 3
SMILES | HTR5A inv ctr | OPRM1-OPRD1 ag | HTR5A ag ctr | MOR-DOR inv ag
COC(=O)C1=C(C)NC(=O)/C1=C\c1ccco1 | -33 | -2 | 11* | 8
CCC(=O)N1CCc2cc(S(=O)(=O)NCCC(=O)NCc3ccccc3OC)ccc21 | -5 | -2 | 11* | 9
Cc1ccc(-c2nnc(N3CCCCC3)c3ccccc23)cc1S(=O)(=O)NCC1CCCO1 (stereo not given) | 7 | 1 | 4 | -6
CCOC(=O)c1c(-c2ccc(-c3ccccc3)cc2)csc1NC(=O)CCN1CCOCC1 | -29 | 0 | 11* | -1
CSCc1ccc(C(=O)NC2CC(C)(C)Cc3c2cnn3-c2ccc(F)cc2)o1 (stereo not given) | -12 | -2 | 0 | 9
O=C(NCc1ccc(Cl)cc1)C1CCCN(c2ncnc3c2nc2n3CCCCC2)C1 (stereo not given) | 18 | -2 | 13* | 12

Compound activity from PubChem BioAssay.
